# This is part of a sample that, as a whole, favours compounds with a hit. Of some 79,000 tested, about 15% had one in any assay. A number with no mark means an inactive call. Calls of active or inactive are those of the source. No stated cut-off is given here; in the data, active means growth inhibition above about 70%; inactive means the rest.
# Experiment: NCI Yeast Anticancer Drug Screen. Data for the rad50EPP+ strain (AID 151);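 further: 0% = growth of vehicle-treated control cultures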
# Settings: S. cerevisiae rad50 mutant strain, stronger effect = higher value
# Protocol: Growth inhibition of yeast strains with defined genetic alterations is measured as a screen for potential anti-cancer activity. Selected strains with alterations in DNA damage repair or cell cycle control were exposed to compounds and growth inhibition was measured relative to vehicle treated controls. The strain used in this assay is rad50EPP+
Structure (SMILES),growth inhibition (at 1.2 µM),growth inhibition (at 3.7 µM),growth inhibition (at 11.0 µM),growth inhibition (at 33.0 µM),growth inhibition (at 100.0 µM)
CO[C@@]12[C@H](COC(N)=O)C3=C(C(=O)C(C)=C(N)C3=O)N1C[C@@H]1N[C@@H]12,-4%,5%,25%,63%,83% (active)
CCN(CC)N=Nc1c(C(N)=O)n[nH]c1C,-2%,3%,5%,31%,80% (active)
O=NN(CCCl)C(=O)NCCCl,-3%,-1%,5%,30%,76% (active)
Nc1ccc(CCl)cc1Cc1c(O)ccc2ccccc12,8%,15%,40%,61%,74% (active)
Nc1nc(F)nc2c1ncn2C1OC(COP(=O)(O)O)C(O)C1O (stereo not given),3%,12%,26%,43%,67%
On1cnc(=S)c2[nH]cnc21,-23%,-39%,-11%,-37%,-41%
O=C1c2ccccc2C(=O)c2cc(S(=O)(=O)Nc3ccccc3)ccc21,9%,21%,34%,45%,47%
Cc1onc(-c2ccccc2Cl)c1C1=N/C(=C/c2cc(Cl)cc(Cl)c2O)C(=O)O1,-22%,-28%,3%,-5%,-25%

# Reference: PubChem BioAssay (NCI)
